Test results taken from PubChem BioAssay AID1345085 (National Center for Advancing Translational Sciences (NCATS), 2018).
Inconclusive results are not listed. Calls of active or inactive are those of the source. Calls come from the whole dose curve; as a rule, active = well fitted cell-killing curve with a large enough effect; inconclusive = small, poorly fitted or top-dose-only effect, or effect the other way; inactive = no such curve, though single readings can be large or run the other way.

These molecules were tested on HeLa (assay: Confirmatory qHTS for gynecologic anti-cancer compounds from libraries of approved drugs and bioactive compounds). Details: gynecologic cancer cell panel viability, ATPlite luminescence, 48 h; series mostly up to 57.6 µM.
Method in brief: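 Viability is measured as ATP-dependent luciferase light using ATPlite, read 15 min after reagent addition at room temperature. Compounds, in DMSO, span 57.5 uM down to 0.977 nM over 11 threefold steps for 48 h.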
Note: nearly all actives have a fitted effect of over 55% in size.
Potency is the fitted concentration of half-maximal effect.

SMILES | Potency
Cc1ccc(C(N)=O)cc1Nc1nccc(-c2cn(C(C)C)c3cnccc23)n1 | 7.69 µM (active)
CC1(C)[C@@H](O)CC[C@]2(C)[C@H]3C(=O)C=C4[C@@H]5C[C@@](C)(C(=O)O)CC[C@]5(C)CC[C@@]4(C)[C@]3(C)CC[C@@H]12 | inactive
Cc1ccc2nc(N)[nH]c(=O)c2c1Sc1ccncc1 | 8.63 µM (active)
CNCc1ccc(-c2[nH]c3cc(F)cc4c3c2CCNC4=O)cc1 | inactive
C=CC(=O)Nc1cc2c(Nc3ccc(F)c(Cl)c3)ncnc2cc1OCCCN1CCOCC1 | 27.3 µM (active)
Cc1ccc(C(=O)N(CCCN)C(c2nc3cc(Cl)ccc3c(=O)n2Cc2ccccc2)C(C)C)cc1 (stereo not given) | 0.0172 µM (active)
O=C(CCCCCCNC(=O)c1cnc(N(c2ccccc2)c2ccccc2)nc1)NO | 7.69 µM (active)
COCCOc1ccc2c(c1)ncn2-c1ccc2cccc(N3CCC(N)CC3)c2n1 | 12.2 µM (active)
CN1C2CCC1CC(OC(=O)[C@H](CO)c1ccccc1)C2 (stereo not given in full) | inactive
O=C(c1ccc(/C=C/c2n[nH]c3ccccc23)cc1)N1CCNCC1 | 3.43 µM (active)
O=C(Nc1cccnc1)N1CCC(Cc2cccc(Oc3ccc(C(F)(F)F)cn3)c2)CC1 | 3.85 µM (active)
S=c1nc[nH]c2nc[nH]c12 | 3.43 µM (active)
O=C(CCCCCCC(=O)Nc1ccccc1)NO | 3.43 µM (active)
Cc1csc(NC(=O)c2sc3nc4c(c(C(F)(F)F)c3c2N)CCC4)n1 | 1.93 µM (active)
CNC1CCC(N(Cc2cccc(-c3ccncc3)c2)C(=O)c2sc3ccccc3c2Cl)CC1 (stereo not given) | 27.3 µM (active)
